# Measured values: publication PMC7862700, “An all-to-all approach to the identification of sequence-specific readers for epigenetic DNA modifications on cytosine”
# Assays:
# Experiment in all cases: DAPPL (digital affinity profiling via proximity ligation, sequencing); 10 mM Tris-HCl pH 7.5, 50 mM NaCl, 1 mM DTT, 4% glycerol, room temperature, 30 min; GST-TFs on glutathione beads, 16-mer random dsDNA library, 0.1% formaldehyde crosslink after washing; high values mean tight binding
# [1] = target: T1, FLI1 (Homo sapiens, UniProt Q01543 1-452); conditions: protein: recombinant; tags: N-terminal GST; dsDNA, one strand shown
# T1 sequence: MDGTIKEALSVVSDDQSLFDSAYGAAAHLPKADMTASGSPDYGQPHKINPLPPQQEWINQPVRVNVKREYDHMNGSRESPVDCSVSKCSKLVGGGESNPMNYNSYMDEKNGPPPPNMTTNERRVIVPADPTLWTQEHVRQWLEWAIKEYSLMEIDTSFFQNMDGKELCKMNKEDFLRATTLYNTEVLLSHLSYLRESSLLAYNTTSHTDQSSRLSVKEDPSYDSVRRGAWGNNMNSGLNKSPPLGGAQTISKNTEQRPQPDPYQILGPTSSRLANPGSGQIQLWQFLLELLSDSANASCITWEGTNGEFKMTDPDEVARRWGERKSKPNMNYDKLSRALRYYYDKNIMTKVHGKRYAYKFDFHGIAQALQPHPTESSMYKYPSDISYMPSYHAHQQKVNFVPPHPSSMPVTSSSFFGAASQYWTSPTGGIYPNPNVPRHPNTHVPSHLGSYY
# Summary of the method: (§1)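 Human transcription factors were made in yeast as GST fusions, captured on glutathione beads and barcoded with DNA. With a tag-only sample included, the pool was incubated with 200 nmole of a random double-stranded 16-mer DNA library in Tris/NaCl/DTT/glycerol buffer at room temperature for 30 min, then crosslinked with 0.1% formaldehyde after washing, ligated by proximity, amplified and sequenced. For binding signal, each hexamer's read frequency for a factor is divided by its frequency for the tag-only sample.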
# [2] = target: T2, ELK1 (Homo sapiens, UniProt P19419 1-428); conditions: protein: recombinant; tags: N-terminal GST; dsDNA, one strand shown
# T2 sequence: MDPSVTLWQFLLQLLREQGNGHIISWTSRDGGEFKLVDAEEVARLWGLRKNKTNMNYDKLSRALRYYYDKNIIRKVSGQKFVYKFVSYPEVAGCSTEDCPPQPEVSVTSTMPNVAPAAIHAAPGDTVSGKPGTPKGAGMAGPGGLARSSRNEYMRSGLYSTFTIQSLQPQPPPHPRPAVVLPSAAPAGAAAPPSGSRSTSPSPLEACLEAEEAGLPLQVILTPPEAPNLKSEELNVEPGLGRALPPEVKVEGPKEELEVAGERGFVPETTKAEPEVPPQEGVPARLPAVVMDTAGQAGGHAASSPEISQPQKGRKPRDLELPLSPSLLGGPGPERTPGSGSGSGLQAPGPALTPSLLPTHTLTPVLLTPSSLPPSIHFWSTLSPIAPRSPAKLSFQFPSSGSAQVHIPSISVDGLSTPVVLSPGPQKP
# Summary of the method: as §1
# [3] = target: T3, GABPA (Homo sapiens, UniProt Q06546 1-454); conditions: protein: recombinant; tags: N-terminal GST; dsDNA, one strand shown
# T3 sequence: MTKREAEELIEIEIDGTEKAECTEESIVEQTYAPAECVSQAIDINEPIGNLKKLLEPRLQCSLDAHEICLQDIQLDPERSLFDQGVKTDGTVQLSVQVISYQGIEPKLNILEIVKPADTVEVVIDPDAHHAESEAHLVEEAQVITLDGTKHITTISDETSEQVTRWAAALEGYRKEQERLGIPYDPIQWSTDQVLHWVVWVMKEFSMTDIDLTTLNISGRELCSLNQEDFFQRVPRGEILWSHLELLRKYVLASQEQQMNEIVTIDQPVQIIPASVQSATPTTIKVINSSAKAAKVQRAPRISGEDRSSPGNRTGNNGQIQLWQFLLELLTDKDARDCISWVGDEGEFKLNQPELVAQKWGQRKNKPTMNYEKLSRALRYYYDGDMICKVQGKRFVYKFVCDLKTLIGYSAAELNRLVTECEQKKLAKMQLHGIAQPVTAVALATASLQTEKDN
# Summary of the method: as §1
# [4] = target: T4, ERG (Homo sapiens, UniProt P11308 1-479); conditions: protein: recombinant; tags: N-terminal GST; dsDNA, one strand shown
# T4 sequence: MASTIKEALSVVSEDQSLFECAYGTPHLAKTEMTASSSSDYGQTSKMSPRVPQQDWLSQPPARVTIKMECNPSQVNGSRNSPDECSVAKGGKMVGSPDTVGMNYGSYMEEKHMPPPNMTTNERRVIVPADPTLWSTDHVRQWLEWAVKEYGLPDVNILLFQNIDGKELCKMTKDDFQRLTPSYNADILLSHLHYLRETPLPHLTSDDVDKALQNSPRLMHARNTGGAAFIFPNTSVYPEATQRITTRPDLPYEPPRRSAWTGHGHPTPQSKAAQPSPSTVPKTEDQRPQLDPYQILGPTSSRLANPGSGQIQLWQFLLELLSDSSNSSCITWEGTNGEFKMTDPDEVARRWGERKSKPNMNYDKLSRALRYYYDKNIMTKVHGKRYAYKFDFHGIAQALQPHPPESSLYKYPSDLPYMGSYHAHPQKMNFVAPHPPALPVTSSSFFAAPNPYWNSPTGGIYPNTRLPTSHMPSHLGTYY
# Summary of the method: as §1
# [5] = target: ELF1 (Homo sapiens, UniProt P32519 1-619); conditions: protein: recombinant; tags: N-terminal GST; dsDNA, one strand shown
# Sequence of ELF1 (P32519 whole entry): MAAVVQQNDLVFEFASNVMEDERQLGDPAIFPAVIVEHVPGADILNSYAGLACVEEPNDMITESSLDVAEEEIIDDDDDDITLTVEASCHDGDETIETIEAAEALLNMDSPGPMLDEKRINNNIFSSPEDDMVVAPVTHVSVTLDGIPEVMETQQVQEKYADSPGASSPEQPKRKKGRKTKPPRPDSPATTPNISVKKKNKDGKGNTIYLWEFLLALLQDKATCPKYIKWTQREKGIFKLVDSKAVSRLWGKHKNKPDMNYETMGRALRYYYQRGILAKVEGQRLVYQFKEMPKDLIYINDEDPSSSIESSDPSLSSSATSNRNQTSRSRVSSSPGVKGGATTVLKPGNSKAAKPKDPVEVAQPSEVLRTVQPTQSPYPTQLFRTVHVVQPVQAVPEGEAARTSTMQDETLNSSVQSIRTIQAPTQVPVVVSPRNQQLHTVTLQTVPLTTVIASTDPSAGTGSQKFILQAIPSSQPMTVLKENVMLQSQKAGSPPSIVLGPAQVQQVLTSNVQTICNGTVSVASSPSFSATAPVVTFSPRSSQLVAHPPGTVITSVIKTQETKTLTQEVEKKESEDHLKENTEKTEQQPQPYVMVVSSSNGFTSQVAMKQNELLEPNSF
# Summary of the method: as §1
# [6] = target: T5, EHF (Homo sapiens, UniProt Q9NZC4 1-300); conditions: protein: recombinant; tags: N-terminal GST; dsDNA, one strand shown
# T5 sequence: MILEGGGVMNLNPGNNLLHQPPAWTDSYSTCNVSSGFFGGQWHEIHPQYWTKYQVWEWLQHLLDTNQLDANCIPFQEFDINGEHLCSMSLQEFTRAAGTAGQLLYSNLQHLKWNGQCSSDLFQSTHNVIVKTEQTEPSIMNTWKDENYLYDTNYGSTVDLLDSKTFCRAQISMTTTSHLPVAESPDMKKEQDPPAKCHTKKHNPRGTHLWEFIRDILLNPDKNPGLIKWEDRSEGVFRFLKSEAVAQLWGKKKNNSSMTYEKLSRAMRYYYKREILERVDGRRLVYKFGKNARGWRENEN
# Summary of the method: as §1
# [7] = target: SPI1 (Homo sapiens, UniProt P17947 1-270); conditions: protein: recombinant; tags: N-terminal GST; dsDNA, one strand shown
# Summary of the method: as §1
# [8] = target: SPIB (Homo sapiens, UniProt Q01892 1-262); conditions: protein: recombinant; tags: N-terminal GST; dsDNA, one strand shown
# Sequence of SPIB (Q01892 whole entry): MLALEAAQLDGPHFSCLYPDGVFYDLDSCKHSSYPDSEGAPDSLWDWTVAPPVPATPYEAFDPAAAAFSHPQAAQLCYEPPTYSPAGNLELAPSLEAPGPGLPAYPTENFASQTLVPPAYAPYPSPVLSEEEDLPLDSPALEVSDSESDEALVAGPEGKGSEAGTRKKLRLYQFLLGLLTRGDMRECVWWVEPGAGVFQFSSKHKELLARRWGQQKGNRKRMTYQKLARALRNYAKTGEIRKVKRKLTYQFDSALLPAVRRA
# Summary of the method: as §1
# [9] = target: T6, ELK3 (Homo sapiens, UniProt P41970 1-407); conditions: protein: recombinant; tags: N-terminal GST; dsDNA, one strand shown
# T6 sequence: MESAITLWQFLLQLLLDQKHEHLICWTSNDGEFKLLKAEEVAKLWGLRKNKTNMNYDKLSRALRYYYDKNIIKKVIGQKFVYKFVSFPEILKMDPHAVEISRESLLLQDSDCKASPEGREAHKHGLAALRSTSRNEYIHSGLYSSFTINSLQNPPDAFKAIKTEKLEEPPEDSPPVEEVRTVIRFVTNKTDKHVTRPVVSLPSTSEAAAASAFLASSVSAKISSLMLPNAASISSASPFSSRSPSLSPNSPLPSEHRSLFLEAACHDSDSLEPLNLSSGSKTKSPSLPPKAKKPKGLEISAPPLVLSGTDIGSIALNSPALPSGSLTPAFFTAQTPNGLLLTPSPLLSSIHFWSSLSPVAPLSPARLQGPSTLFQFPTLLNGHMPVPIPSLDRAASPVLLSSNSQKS
# Summary of the method: as §1
# [10] = target: T7, FEV (Homo sapiens, UniProt Q99581 1-238); conditions: protein: recombinant; tags: N-terminal GST; dsDNA, one strand shown
# T7 sequence: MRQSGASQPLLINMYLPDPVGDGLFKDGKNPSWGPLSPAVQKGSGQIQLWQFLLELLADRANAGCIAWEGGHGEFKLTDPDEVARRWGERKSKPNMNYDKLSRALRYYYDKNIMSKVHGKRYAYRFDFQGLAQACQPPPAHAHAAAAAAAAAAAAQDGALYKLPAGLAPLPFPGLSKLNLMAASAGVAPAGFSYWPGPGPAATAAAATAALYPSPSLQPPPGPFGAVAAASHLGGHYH
# Summary of the method: as §1
# [11] = target: ETV5 (Homo sapiens, UniProt P41161 1-510); conditions: protein: recombinant; tags: N-terminal GST; dsDNA, one strand shown
# Sequence of ETV5 (P41161 whole entry): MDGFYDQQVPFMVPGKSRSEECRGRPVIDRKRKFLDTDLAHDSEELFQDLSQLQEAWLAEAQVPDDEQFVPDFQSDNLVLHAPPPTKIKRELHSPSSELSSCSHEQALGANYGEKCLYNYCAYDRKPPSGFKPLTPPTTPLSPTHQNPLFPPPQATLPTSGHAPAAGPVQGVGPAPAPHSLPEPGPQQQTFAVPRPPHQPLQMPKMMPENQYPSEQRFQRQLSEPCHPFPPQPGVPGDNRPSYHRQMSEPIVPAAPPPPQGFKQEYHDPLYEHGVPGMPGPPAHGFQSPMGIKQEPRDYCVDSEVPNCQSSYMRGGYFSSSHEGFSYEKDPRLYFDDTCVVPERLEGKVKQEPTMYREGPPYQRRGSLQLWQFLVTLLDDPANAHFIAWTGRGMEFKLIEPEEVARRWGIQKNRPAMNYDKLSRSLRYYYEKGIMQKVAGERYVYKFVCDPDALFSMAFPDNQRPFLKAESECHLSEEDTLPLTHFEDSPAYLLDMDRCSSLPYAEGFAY
# Summary of the method: as §1
# [12] = target: HSF1 (Homo sapiens, UniProt Q00613 1-529); conditions: protein: recombinant; tags: N-terminal GST; chain copies: 3; dsDNA, one strand shown
# Sequence of HSF1 (Q00613 whole entry): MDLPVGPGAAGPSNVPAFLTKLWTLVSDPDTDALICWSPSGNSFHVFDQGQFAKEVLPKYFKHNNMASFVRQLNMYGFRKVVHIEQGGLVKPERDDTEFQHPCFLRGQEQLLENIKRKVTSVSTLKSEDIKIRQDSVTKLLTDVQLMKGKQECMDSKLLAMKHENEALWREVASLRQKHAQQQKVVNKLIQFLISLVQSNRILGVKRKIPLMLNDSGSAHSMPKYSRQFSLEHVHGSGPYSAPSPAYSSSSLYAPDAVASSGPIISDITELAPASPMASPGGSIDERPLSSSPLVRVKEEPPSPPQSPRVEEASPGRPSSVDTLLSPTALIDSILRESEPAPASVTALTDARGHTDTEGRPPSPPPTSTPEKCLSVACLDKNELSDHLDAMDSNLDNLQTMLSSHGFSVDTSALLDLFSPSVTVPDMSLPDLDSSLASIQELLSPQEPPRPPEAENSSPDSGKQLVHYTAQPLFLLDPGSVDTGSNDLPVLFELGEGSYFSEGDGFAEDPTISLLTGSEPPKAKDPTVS
# Summary of the method: as §1
# [13] = target: T8, SPIC (Homo sapiens, UniProt Q8N5J4 1-248); conditions: protein: recombinant; tags: N-terminal GST; dsDNA, one strand shown
# T8 sequence: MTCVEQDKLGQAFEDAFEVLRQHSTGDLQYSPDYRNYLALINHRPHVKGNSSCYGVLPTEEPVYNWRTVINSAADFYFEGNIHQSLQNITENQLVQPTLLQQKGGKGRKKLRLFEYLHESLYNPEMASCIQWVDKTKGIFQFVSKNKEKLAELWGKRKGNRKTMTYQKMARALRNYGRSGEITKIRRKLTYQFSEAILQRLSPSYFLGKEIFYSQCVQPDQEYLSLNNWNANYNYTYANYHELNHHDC
# Summary of the method: as §1
# [14] = target: ELF4 (Homo sapiens, UniProt Q99607 1-663); conditions: protein: recombinant; tags: N-terminal GST; dsDNA, one strand shown
# Sequence of ELF4 (Q99607 whole entry): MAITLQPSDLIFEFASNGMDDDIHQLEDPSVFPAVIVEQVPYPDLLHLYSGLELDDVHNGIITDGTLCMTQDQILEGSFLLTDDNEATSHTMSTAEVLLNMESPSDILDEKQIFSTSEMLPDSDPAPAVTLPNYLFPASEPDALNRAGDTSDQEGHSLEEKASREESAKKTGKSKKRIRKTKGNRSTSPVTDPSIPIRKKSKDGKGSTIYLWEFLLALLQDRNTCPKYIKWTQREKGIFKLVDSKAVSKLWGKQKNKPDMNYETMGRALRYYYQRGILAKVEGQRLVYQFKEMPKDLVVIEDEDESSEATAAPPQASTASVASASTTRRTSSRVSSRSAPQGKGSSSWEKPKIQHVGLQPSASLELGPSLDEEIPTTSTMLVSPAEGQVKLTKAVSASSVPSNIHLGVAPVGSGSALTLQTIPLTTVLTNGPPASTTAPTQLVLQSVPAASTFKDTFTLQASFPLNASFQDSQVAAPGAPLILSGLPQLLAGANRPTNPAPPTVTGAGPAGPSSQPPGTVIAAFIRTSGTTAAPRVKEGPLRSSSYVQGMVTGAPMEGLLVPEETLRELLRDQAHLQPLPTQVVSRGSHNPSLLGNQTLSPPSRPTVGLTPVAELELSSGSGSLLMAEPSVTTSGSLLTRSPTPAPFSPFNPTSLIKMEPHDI
# Summary of the method: as §1
# [15] = target: T9, ELK4 (Homo sapiens, UniProt P28324-2 1-405); conditions: protein: recombinant; tags: N-terminal GST; dsDNA, one strand shown
# T9 sequence: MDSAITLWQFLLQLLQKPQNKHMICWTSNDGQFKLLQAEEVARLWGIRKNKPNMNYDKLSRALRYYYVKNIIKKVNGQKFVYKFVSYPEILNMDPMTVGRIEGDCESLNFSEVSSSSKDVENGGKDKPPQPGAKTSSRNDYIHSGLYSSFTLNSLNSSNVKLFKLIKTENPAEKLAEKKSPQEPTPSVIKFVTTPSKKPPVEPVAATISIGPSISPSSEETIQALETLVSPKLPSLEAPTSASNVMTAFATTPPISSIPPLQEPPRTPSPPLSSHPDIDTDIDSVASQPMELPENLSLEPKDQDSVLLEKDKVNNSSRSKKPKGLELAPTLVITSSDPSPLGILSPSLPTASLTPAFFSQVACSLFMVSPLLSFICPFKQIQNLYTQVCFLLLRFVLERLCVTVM
# Summary of the method: as §1
# [16] = target: T10, ETV2 (Homo sapiens, UniProt O00321 1-342); conditions: protein: recombinant; tags: N-terminal GST; dsDNA, one strand shown
# T10 sequence: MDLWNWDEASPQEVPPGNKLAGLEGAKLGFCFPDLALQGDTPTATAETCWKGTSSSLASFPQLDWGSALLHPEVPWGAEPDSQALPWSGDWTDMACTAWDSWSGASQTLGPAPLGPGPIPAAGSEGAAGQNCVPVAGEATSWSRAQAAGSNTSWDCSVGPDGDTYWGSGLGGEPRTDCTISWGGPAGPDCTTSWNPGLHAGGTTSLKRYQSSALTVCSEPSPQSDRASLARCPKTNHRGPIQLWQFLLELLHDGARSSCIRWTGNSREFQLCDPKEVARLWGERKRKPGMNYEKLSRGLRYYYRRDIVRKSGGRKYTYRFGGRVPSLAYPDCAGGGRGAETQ
# Summary of the method: as §1
# [17] = target: T11, ELF3 (Homo sapiens, UniProt P78545 1-371); conditions: protein: recombinant; tags: N-terminal GST; dsDNA, one strand shown
# T11 sequence: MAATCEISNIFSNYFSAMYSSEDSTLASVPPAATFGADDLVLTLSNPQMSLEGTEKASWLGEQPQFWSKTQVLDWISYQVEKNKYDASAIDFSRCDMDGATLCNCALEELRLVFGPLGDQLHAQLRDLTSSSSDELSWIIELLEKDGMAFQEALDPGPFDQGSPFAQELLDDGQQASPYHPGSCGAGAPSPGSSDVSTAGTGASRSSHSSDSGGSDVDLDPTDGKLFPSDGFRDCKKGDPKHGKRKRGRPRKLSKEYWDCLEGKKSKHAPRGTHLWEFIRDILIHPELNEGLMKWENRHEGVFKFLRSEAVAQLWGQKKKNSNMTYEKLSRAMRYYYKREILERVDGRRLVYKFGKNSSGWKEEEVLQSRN
# Summary of the method: as §1
# [18] = target: CRX (Homo sapiens, UniProt O43186 1-299); conditions: protein: recombinant; tags: N-terminal GST; dsDNA, one strand shown
# Sequence of CRX (O43186 whole entry): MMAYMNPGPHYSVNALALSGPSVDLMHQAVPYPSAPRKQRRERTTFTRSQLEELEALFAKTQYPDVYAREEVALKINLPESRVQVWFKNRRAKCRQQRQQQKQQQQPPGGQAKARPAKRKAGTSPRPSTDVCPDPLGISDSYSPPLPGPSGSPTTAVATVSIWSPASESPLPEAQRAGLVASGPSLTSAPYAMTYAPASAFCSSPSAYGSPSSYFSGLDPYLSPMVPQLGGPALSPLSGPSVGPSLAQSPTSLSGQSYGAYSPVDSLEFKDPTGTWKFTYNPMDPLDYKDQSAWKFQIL
# Summary of the method: as §1
# [19] = target: ETV1 (Homo sapiens, UniProt P50549 1-477); conditions: protein: recombinant; tags: N-terminal GST; dsDNA, one strand shown
# Sequence of ETV1 (P50549 whole entry): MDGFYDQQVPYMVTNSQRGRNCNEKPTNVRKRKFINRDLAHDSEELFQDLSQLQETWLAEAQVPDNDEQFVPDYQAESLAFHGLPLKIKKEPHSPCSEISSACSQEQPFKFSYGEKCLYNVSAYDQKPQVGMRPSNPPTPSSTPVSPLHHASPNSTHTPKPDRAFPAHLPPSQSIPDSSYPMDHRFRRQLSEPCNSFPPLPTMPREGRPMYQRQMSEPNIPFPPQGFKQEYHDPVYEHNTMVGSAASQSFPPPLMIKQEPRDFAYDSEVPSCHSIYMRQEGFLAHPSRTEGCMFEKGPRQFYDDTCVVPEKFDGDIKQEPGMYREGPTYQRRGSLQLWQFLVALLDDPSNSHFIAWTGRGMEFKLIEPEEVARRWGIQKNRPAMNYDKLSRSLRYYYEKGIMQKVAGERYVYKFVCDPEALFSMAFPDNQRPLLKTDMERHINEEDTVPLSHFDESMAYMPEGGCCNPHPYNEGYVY
# Summary of the method: as §1
sequence,measurement,setting,value
CTAAAT,binding signal,[1],"1.34 fold enrichment (6-mer frequency, TF over GST control)"
same,binding signal,[2],"1.36 fold enrichment (6-mer frequency, TF over GST control)"
same,binding signal,[3],"1.31 fold enrichment (6-mer frequency, TF over GST control)"
same,binding signal,[4],"1.34 fold enrichment (6-mer frequency, TF over GST control)"
same,binding signal,[5],"1.3 fold enrichment (6-mer frequency, TF over GST control)"
same,binding signal,[6],"1.34 fold enrichment (6-mer frequency, TF over GST control)"
same,binding signal,[7],"1.37 fold enrichment (6-mer frequency, TF over GST control)"
same,binding signal,[8],"1.38 fold enrichment (6-mer frequency, TF over GST control)"
same,binding signal,[9],"1.37 fold enrichment (6-mer frequency, TF over GST control)"
same,binding signal,[10],"1.3 fold enrichment (6-mer frequency, TF over GST control)"
same,binding signal,[11],"1.42 fold enrichment (6-mer frequency, TF over GST control)"
same,binding signal,[12],"1.59 fold enrichment (6-mer frequency, TF over GST control)"
same,binding signal,[13],"1.38 fold enrichment (6-mer frequency, TF over GST control)"
same,binding signal,[14],"1.36 fold enrichment (6-mer frequency, TF over GST control)"
same,binding signal,[15],"1.42 fold enrichment (6-mer frequency, TF over GST control)"
same,binding signal,[16],"1.33 fold enrichment (6-mer frequency, TF over GST control)"
same,binding signal,[17],"1.46 fold enrichment (6-mer frequency, TF over GST control)"
same,binding signal,[18],"1.9 fold enrichment (6-mer frequency, TF over GST control)"
same,binding signal,[19],"1.42 fold enrichment (6-mer frequency, TF over GST control)"
